A number with no mark means an inactive call. For part of these data: Entries with a potency or affinity are not part of this list. Active and inactive are the calls of the source. Unless noted, the rule behind the calls is not given here.

Our source for the growth inhibition, inhibition and outcome values is PubChem BioAssay.

A short description of test [1]: antimalarial activity against Dd2 strain (AID 2302;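 active = growth inhibition above 50% at the single 2 µM test dose, taken to imply half-maximal potency below 2 µM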;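 note: 0% = DMSO untreated growth and 100% = chloroquine plus artemisinin killed control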). As to conditions: P. falciparum Dd2 in RBCs, LDH growth readout, 72 h; at 2 µM; hits give high values.
A short description of test [2]: human hepatoma cell viability loss – ATP luminescence, cytotoxicity control for P. falciparum antimalarial project, primary screen (AID 2303;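 active = inhibition above 50%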;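 note: 0% = DMSO wells and 100% = digitonin-killed cells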). As to conditions: HepG2 viability, 24-48 h, at 10 µM, hits give high values.
For test [3], the target named is L-lactate dehydrogenase (Plasmodium falciparum (isolate CDC / Honduras)) (UniProt Q27743). The test can be described thus: PfLDH activity inhibition – cell lysate, 3D7 strain, counter-screen for P. falciparum growth inhibition project (AID 2304).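 Note: 0% = vehicle and 100% = reference inhibitor.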 The following applies: P. falciparum 3D7 crude extract, LDH APAD/NBT absorbance; at 2 µM; hits give high values.
Sequence of L-lactate dehydrogenase (Plasmodium falciparum (isolate CDC / Honduras)) (Q27743 whole entry, looked up): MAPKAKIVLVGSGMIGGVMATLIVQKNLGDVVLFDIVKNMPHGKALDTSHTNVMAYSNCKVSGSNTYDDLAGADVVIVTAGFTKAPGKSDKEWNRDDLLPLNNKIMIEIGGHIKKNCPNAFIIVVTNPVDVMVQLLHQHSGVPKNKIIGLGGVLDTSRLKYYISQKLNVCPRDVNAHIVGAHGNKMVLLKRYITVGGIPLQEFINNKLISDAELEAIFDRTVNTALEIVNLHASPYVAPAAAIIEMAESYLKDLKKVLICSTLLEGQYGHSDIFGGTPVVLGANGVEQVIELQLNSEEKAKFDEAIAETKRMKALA
A short description of test [4]: inhibition of 3D7 malaria parasite growth – strain 3D7 (AID 2306).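 Note: 0% = DMSO wells and 100% = chloroquine plus artemisinin control wells.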 As to conditions: P. falciparum 3D7 erythrocytic growth, LDH absorbance, 72 h; at 2 µM; hits give high values.
In test [5] the target is Calcium-dependent protein kinase 1 (Plasmodium falciparum (isolate 3D7)) (UniProt P62344). The test can be described thus: PfCDPK1 kinase inhibitors, biochemical, TCAMS library (AID 1159585; cut-off not given, nearly all actives have IC50 up to about 0.98 µM;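 note: inhibitors leave more ATP so luminescence rises with inhibition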). The following applies: recombinant PfCDPK1, Kinase-Glo ATP depletion luminescence. In general terms: Kinase-Glo reads ATP consumption through a luciferase reaction.
Sequence of Calcium-dependent protein kinase 1 (Plasmodium falciparum (isolate 3D7)) (P62344 whole entry, looked up): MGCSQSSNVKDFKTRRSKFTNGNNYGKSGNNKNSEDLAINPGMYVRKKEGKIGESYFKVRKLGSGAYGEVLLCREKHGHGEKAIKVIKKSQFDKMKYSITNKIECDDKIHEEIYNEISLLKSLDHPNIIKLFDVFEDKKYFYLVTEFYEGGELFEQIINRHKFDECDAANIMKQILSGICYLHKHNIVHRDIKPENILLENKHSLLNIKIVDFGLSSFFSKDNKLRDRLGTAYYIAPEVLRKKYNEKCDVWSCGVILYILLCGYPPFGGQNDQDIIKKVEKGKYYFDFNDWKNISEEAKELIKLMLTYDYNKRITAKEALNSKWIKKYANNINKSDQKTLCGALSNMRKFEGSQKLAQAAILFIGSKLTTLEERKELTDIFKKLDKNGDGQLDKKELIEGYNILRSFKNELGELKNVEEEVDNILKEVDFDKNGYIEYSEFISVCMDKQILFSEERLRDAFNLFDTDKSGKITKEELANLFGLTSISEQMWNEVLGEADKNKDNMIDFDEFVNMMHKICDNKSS
For test [6], the target named is Plasmodium falciparum protein kinase 6 (PK6, PF3D7_1337100) (UniProt Q8IDW1). The experiment in a line: PfPK6 kinase inhibitors, biochemical, TCAMS library (AID 1159586). The following applies: recombinant PfPK6, Kinase-Glo ATP depletion luminescence.
Sequence of Plasmodium falciparum protein kinase 6 (PK6, PF3D7_1337100) (Q8IDW1 1-305): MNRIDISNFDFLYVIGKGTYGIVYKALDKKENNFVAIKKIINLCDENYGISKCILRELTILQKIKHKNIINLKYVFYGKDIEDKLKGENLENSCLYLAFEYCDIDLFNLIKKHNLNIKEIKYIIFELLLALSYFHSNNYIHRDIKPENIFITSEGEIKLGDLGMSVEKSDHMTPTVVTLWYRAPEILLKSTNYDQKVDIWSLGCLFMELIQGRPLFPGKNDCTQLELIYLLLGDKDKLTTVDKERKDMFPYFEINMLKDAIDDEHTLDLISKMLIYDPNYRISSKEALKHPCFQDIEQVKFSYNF
Test [7] has as its target Protein kinase 7 (PK7), Plasmodium falciparum 3D7 (PF3D7_0213400) (UniProt Q7YTF7). The test can be described thus: inhibition of Plasmodium PK7 catalytic activity – biochemical, TCAMS antimalarial set, Kinase-Glo luminescence (AID 1159587). The following applies: recombinant PfPK7, Kinase-Glo ATP depletion luminescence.
Test [8] concerns the target Calcium-dependent protein kinase 4 (Plasmodium falciparum (isolate 3D7)) (UniProt Q8IBS5). The experiment in a line: PfCDPK4 kinase inhibitors, biochemical, TCAMS library (AID 1159588; cut-off not given, nearly all actives have IC50 up to about 0.91 µM). As to conditions: recombinant PfCDPK4, Kinase-Glo ATP depletion luminescence.

Sequence of Protein kinase 7 (PK7), Plasmodium falciparum 3D7 (PF3D7_0213400) (Q7YTF7 1-343): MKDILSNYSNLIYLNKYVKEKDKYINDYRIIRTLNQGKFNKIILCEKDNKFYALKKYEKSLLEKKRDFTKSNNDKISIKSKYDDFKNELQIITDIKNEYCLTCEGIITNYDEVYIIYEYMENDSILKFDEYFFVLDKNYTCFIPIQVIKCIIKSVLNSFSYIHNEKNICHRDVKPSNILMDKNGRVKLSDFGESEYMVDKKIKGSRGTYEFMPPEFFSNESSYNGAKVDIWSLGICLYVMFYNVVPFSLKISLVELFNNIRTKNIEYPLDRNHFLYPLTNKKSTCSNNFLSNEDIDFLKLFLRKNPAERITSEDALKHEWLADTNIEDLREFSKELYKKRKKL
Sequence of Calcium-dependent protein kinase 4 (Plasmodium falciparum (isolate 3D7)) (Q8IBS5 whole entry, looked up): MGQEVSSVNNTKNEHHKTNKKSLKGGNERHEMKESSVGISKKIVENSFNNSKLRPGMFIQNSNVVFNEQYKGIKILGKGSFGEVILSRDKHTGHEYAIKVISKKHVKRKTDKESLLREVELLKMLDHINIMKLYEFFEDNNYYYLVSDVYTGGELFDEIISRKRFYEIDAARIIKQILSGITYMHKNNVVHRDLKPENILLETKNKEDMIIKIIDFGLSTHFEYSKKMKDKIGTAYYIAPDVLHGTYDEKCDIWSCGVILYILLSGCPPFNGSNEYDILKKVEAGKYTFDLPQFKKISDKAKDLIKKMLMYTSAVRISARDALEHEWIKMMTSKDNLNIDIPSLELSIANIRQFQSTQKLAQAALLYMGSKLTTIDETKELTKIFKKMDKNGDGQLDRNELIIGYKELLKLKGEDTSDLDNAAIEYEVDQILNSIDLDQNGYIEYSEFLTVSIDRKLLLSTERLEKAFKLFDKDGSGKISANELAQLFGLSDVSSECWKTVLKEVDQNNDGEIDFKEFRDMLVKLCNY

With `CN(C)CCNC(=O)NC1CN(c2ncnc3cc(-c4ccccc4)sc23)C1`, the figures for the growth inhibition in test [1] and in test [4] were 39% and 100% (active), respectively. Besides, the inhibition is 7% in test [2] and 5% in test [3]. The result in test [5], in test [6], in test [7] and in test [8] was inactive.
As to `COc1ccccc1N1CCN(C(C(=O)NCc2ccc3c(c2)OCO3)c2ccc3c(c2)OCCCO3)CC1` (stereo not drawn), the results for the growth inhibition in test [1] and in test [4] were 13% and 88% (active), respectively. For the same compound, the values for the inhibition in test [2] and in test [3] were 15% and 5%, respectively. Also, the result in test [5], in test [6], in test [7] and in test [8] was inactive.
In the case of `CNC(=O)c1cnc(Nc2ccc(OCC(O)CN(C)C)cc2)nc1Nc1cccc(Br)c1` (stereo not drawn), the figures for the growth inhibition in test [1] and in test [4] were 100% (active) and 102% (active), respectively. The inhibition in test [2] was 68% (active); in test [3], -5%. Moreover, the result in test [5], in test [6], in test [7] and in test [8] was inactive.
Turning to `Cc1cccc(NC(=O)NCc2ccccc2)n1`, the results for the growth inhibition in test [1] and in test [4] were 2% and 97% (active), respectively. For the same compound, the inhibition was 14% in test [2] and -2% in test [3]. For the same compound, the outcome in test [5], in test [6], in test [7] and in test [8] was inactive.
On to `CCOCCCn1c(=N)c(C(=O)NC(C)c2ccccc2)cc2c(=O)n3cccc(C)c3nc21` (stereo not drawn), for which the growth inhibition in test [1] was 31%; in test [4], 95% (active). Further, the inhibition is 24% in test [2] and -4% in test [3]. Also, the result in test [5], in test [6], in test [7] and in test [8] was inactive.
Take `Cc1nn(-c2ccccc2)nc1C(=O)NC1CCN(CCNC(=O)c2ccc(Cl)c(Cl)c2)CC1`: the growth inhibition was 5% in test [1] and 89% (active) in test [4]. Besides, the inhibition in test [2] was 15%; in test [3] it was 0%. Moreover, the outcome in test [5], in test [6], in test [7] and in test [8] was inactive.
For `C=CCn1c(Sc2ccc(C#N)c([N+](=O)[O-])c2)nnc1-c1ccc(Cl)cc1`, the values for the growth inhibition in test [1] and in test [4] were 85% (active) and 97% (active), respectively. Besides, the inhibition in test [2] is 13%; in test [3], 3%. Besides, the outcome in test [5], in test [6], in test [7] and in test [8] was inactive.
Regarding `OC1CCCN(Cc2ccc(-c3ccc(-c4nc5ccc(F)cc5[nH]4)s3)cc2)C1` (stereo not drawn), the values for the growth inhibition in test [1] and in test [4] were 99% (active) and 100% (active), respectively. Besides, the inhibition in test [2] is 40%; in test [3], -5%. Moreover, the outcome in test [5], in test [6], in test [7] and in test [8] was inactive.
Consider `Cc1noc(-c2cccs2)c1C(=O)NCCc1cccc(Cl)c1`, for which the results for the growth inhibition in test [1] and in test [4] were 95% (active) and 97% (active), respectively. The results for the inhibition in test [2] and in test [3] were -17% and 0%, respectively. In addition, the outcome in test [5], in test [6], in test [7] and in test [8] was inactive.
Turning to `CC(CN1CCN(CC(c2ccc(F)cc2)N2CCN(C)CC2)CC1)C(=O)c1ccc(O)cc1` (stereo not drawn), the growth inhibition in test [1] was 10%; in test [4], 97% (active). The inhibition in test [2] was -2%; in test [3] it was -5%. The result in test [5], in test [6], in test [7] and in test [8] was inactive.
For the compound `CN1CCC(NCc2ccc(-c3ccc(Cl)cc3)cc2)CC1`, the growth inhibition in test [1] is 43%; in test [4], 99% (active). The values for the inhibition in test [2] and in test [3] were 50% (active) and 6%, respectively. The result in test [5], in test [6], in test [7] and in test [8] was inactive.
As for `CC(=O)Nc1ccc(Cl)c(Cl)c1`, the growth inhibition in test [1] is 98% (active); in test [4], 95% (active). Further, the inhibition in test [2] is 5%; in test [3], 9%. Also, the result in test [5], in test [6], in test [7] and in test [8] was inactive.
For `CCOC(=O)Nc1cc(-c2csc(N=C(N)N)n2)cc([N+](=O)[O-])c1`, the growth inhibition in test [1] was 88% (active); in test [4], 101% (active). In addition, the inhibition in test [2] was 12%; in test [3] it was -8%. The outcome in test [5], in test [6], in test [7] and in test [8] was inactive.
Regarding `CCOc1cc(Cl)c(C(C)NC(=O)c2cccc(OC)c2)cc1OCC` (stereo not drawn), the growth inhibition in test [1] was 92% (active); in test [4] it was 98% (active). Besides, the inhibition in test [2] is 29%; in test [3], 6%. The result in test [5], in test [6], in test [7] and in test [8] was inactive.
As to `O=C(NC1CCN(Cc2ccccc2)CC1)c1ccc(-c2nc3cc(Cl)c(Cl)cc3[nH]2)s1`, the results for the growth inhibition in test [1] and in test [4] were 99% (active) and 103% (active), respectively. Moreover, the inhibition in test [2] is 17%; in test [3] it was -1%. Moreover, the result in test [5], in test [6], in test [7] and in test [8] was inactive.
Turning to `COc1ccc(Cn2ncc3c4c(N)nc(N)nc4ccc32)cc1OC`, the growth inhibition in test [1] was 95% (active); in test [4], 94% (active). Besides, the inhibition in test [2] was 68% (active); in test [3], 3%. Also, the outcome in test [5], in test [6], in test [7] and in test [8] was inactive.
In the case of `Cc1ncsc1CCN1C(=O)CC2(C1=O)C(=O)N(Cc1ccccc1)c1ccc(Cl)cc12` (stereo not drawn), the growth inhibition in test [1] is 46%; in test [4], 86% (active). The inhibition in test [2] is 0%; in test [3] it was 1%. In addition, the result in test [5], in test [6], in test [7] and in test [8] was inactive.
Take `OC(c1n[nH]c(=S)n1-c1ccccc1)C(O)c1n[nH]c(=S)n1-c1ccccc1` (stereo not drawn): the growth inhibition in test [1] is 89% (active); in test [4], 92% (active). The inhibition was 18% in test [2] and 4% in test [3]. Moreover, the result in test [5], in test [6], in test [7] and in test [8] was inactive.
Turning to `COc1ccccc1C1CCN(C2CCC(NC(=O)/C=C/c3cc(C(F)(F)F)cc(C(F)(F)F)c3)CC2)CC1` (stereo not drawn), the growth inhibition is 21% in test [1] and 92% (active) in test [4]. For the same compound, the inhibition is 31% in test [2] and -4% in test [3]. Moreover, the result in test [5], in test [6], in test [7] and in test [8] was inactive.
Turning to `Cc1[nH]c(C)c(-c2ccc(OCc3ccccc3C(F)(F)F)nc2)c(=O)c1Br`, the growth inhibition was 97% (active) in test [1] and 98% (active) in test [4]. Also, the inhibition in test [2] was 35%; in test [3], -6%. The result in test [5], in test [6], in test [7] and in test [8] was inactive.
For the compound `Cc1cc(C(F)(F)F)n2nc(C(=O)N(Cc3cncn3Cc3cccc(F)c3)CC3CC3)cc2n1`, the growth inhibition is 92% (active) in test [1] and 101% (active) in test [4]. In addition, the inhibition is -2% in test [2] and 3% in test [3]. Further, the result in test [5], in test [6], in test [7] and in test [8] was inactive.

By inhibition is commonly meant the drop in the measured response relative to a control, in per cent.
